From PubChem BioAssay AID651946 (Broad Institute, 2012)
Entries with a potency or affinity are not part of this list. Calls of active or inactive are those of the source.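 How the source made its calls: active means toxic compound whose fitted half-effect dose of signal loss is at most twice its top tested dose; inconclusive means flat fit losing 30 to 70% signal, or poor fit; inactive means the rest.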

Assay: cytotoxicity in HeLa cells, dose response, cytotoxicity control, cell-based, plate reader, dry powder (AID 651946)
Settings: HeLa viability, ATP luminescence (CellTiter-Glo), 48 h; series mostly up to 26 µM

SMILES	outcome
FC(F)(F)c1ccc(CSc2nnc(-c3ccccc3)o2)cc1	inactive
FC(F)(F)c1ccc(-c2nnc(SCc3ccccc3)o2)cc1	inactive
O=C(Cc1ccccc1)c1nnc(-c2ccccc2)o1	inactive
FC1(F)CCN(CCSc2nnc(-c3ccccc3)o2)CC1	inactive
c1ccc(Cn2cc(CSc3nnc(-c4ccccc4)o3)nn2)cc1	inactive
Fc1ccc(CSc2nnc(-c3ccncc3)o2)cc1	inactive
Fc1cccc(-c2nnc(SCc3ccccc3)o2)c1	inactive
Cc1ccc(-c2nnc(SCc3ccccc3)o2)cc1	inactive
CSc1nnc(-c2ccccc2)o1	inactive
c1ccc(CSc2nnc(-c3cccs3)o2)cc1	inactive
CS(=O)(=O)c1cccc(CSc2nnc(-c3ccccc3)o2)c1	inactive
c1ccc(CCc2nnc(SCc3ccccc3)o2)cc1	inactive
FC(F)(F)c1cccc(CSc2nnc(-c3ccccc3)o2)c1	inactive
Fc1ccc(-c2nnc(SCc3cn(Cc4ccccc4)nn3)o2)cc1	inactive
Fc1cccc(-c2nnc(SCc3ccccn3)o2)c1	inactive
c1ccc(-c2nnc(SCc3cccnc3)o2)cc1	inactive
Clc1ccccc1CSc1nnc(-c2ccccc2)o1	inactive
Fc1ccc(-c2nnc(SCc3ccccc3)o2)cc1	inactive

SMILES	outcome
Cc1nnc(SCc2ccccc2)o1	inactive
c1ccc(-c2nnc(SC3CCCCC3)o2)cc1	inactive
Cc1ccc(CSc2nnc(-c3ccccc3)o2)cc1	inactive
c1ccc(CSc2nnc(-c3ccccc3)s2)cc1	inactive
CC1(O)CN(CCSc2nnc(-c3ccccc3)o2)C1	inactive
COc1ccc(-c2nnc(SCc3ccccn3)o2)cc1	inactive
[O-][n+]1ccccc1CSc1nnc(-c2ccccc2)o1	inactive
Fc1ccc(Cn2cc(CSc3nnc(-c4ccc(F)cc4)o3)nn2)cc1	inactive
COCCSc1nnc(-c2ccccc2)o1	inactive
COc1ccc(-c2nnc(SCc3ccccc3)o2)cc1	inactive
Cc1ccccc1-c1nnc(SCc2ccccc2)o1	inactive
Cc1cccc(-c2nnc(SCc3ccccc3)o2)c1	inactive
c1ccc(-c2nnc(SCc3ccccn3)o2)cc1	inactive
Clc1ccccc1-c1nnc(SCc2ccccc2)o1	inactive
c1ccc(CSc2nnc(-c3ccc(-c4ccccc4)cc3)o2)cc1	inactive
FC(F)(F)c1ccccc1CSc1nnc(-c2ccccc2)o1	inactive
Fc1ccccc1CSc1nnc(-c2ccccc2)o1	inactive
c1ccc(CNc2nnc(-c3ccccc3)o2)cc1	inactive
